From PubChem BioAssay
Shown is part of a subset that was picked to be rich in hits.
IL-1B inflam inh: inhibitors of inflammasome signaling (IL-1 beta secretion) | hit rate 4.7% among 360,000 | activity change, % at 57.5 µM | THP-1 LPS/ATP IL-1B secretion, AlphaLISA, 16 h; hits give low values; in the data active means activity change below about -50%; inconclusive means mostly about -30% to -49%
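Secreted IL-1B measured by AlphaLISA bead assay after 16 h compound exposure of THP-1 cells; compounds (final up to 57.5 uM) added 1 h before LPS (250 ng/mL) and ATP (1.25 mM) stimulation; lower signal means less secretion.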
DT40 TDP1 CPT: DT40-hTDP1 cell growth loss with CPT. chicken DT40 Tdp1-/-;hTDP1 cells + 20 nM CPT, ATP luminescence, 48 h. Potency, µM (titrated, usually from 46.2 µM), inactives show at the highest dose activity change, negative = growth inhibition, actives largely listed as inhibitors. hit rate 12% among 420,000. AID 686979; further: potency means the concentration at half of the fitted maximal effect; nearly all actives have a fitted effect of over 55% in size
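Cell growth measured by CellTiter-Glo luminescence after a minimum 48 h, 37 C compound exposure with 20 nM CPT in Tdp1-knockout DT40 cells stably expressing hTDP1, seeded 400/well; qHTS titration format.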
TDP1 cell noCPT: qHTS for Inhibitors of human tyrosyl-DNA phosphodiesterase 1 (TDP1): qHTS in cells in absence of CPT; DT40 Tdp1-/- hTDP1 cells, no CPT, ATP luminescence, 48 h; Potency, µM (doses to about 46.2 µM), for inactives: at the highest dose activity change, negative = growth inhibition, actives largely listed as inhibitors; hit rate 15% among 420,000; further: potency means the concentration at half of the fitted maximal effect; nearly all actives have a fitted effect of over 55% in size
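Compound effects on proliferation are scored in DT40 Tdp1-/-;hTDP1 cells in the absence of CPT. ATP levels (CellTiter-Glo luminescence) are recorded after a ≥48 hr, 37 °C incubation.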
HT1080 IDH1KD tx: HT-1080 IDH1 knockdown cell toxicity (counter line); HT-1080 IDH1 knockdown viability, ATP luminescence, 48 h; Potency, µM (series often up to 46.1 µM), for the others: at the top dose activity, negative = toxicity, hits mostly cytotoxic; hit rate 2% among 360,000; AID 686971;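 further: potency means the concentration at half of the fitted maximal effect; 0% = DMSO wells and -100% = cell-free medium wells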
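HT-1080-IDH1KD cells (IDH1 knocked down), 750/well in RPMI with 5% FBS, treated with compound 48 h at 37 degrees C. Viability by CellTiter-Glo luminescence, normalised to DMSO and no-cell wells; concentration-response curves classed.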
ALOX12 inh: blocks human arachidonate 12S-lipoxygenase; P18054; purified 12hLO, xylenol orange hydroperoxide absorbance; Potency, µM (top dose mostly 108 µM), for the others: top-dose activity change, negative = inhibition, usual class: inhibitors; hit rate 1.1% among 580,000; AID 1671190; further: potency means the concentration at half of the fitted maximal effect
Target sequence (P18054 whole entry, looked up): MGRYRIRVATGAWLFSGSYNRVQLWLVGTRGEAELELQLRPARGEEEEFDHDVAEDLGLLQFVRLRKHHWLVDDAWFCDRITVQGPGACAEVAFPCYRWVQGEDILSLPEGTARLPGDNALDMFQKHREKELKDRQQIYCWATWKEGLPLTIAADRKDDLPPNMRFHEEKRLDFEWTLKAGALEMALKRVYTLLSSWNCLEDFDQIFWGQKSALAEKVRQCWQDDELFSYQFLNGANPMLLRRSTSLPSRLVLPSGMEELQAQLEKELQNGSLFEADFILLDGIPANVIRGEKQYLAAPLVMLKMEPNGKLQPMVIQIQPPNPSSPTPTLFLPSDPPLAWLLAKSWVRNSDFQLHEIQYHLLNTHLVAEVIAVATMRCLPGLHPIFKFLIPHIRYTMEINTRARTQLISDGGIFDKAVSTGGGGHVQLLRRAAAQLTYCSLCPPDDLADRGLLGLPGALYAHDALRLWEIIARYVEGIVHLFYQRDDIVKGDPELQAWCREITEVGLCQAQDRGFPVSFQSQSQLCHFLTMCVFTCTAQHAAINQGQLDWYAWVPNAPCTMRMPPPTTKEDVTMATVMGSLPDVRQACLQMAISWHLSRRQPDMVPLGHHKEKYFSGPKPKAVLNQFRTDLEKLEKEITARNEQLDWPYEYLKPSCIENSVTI
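Purified human 12hLO (150 nM final) in 25 mM Hepes, 0.01% Triton X-100, pH 7.0 was preincubated 15 min at room temperature with compound. Then 40 uM arachidonic acid was added, 30 min. Hydroperoxide was read by Fe-XO absorbance ratio 573/405 nm.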
HT1080-NT tox: kills 2HG-producing HT-1080-NT fibrosarcoma cells | HT-1080-NT fibrosarcoma viability, CellTiter-Glo ATP luminescence, 48 h | Potency, µM (doses to about 46.1 µM), inactives show top-dose activity, negative = less viability, hits mostly cytotoxic | hit rate 1.6% among 360,000 | AID 686970;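 further: NT is the 2HG producing partner of a matched IDH1 knockdown line; potency means the concentration at half of the fitted maximal effect; 0% = DMSO-treated cells and -100% = media-only wells without cells; nearly all actives have a fitted effect of over 55% in size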
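A 48-hour cytotoxicity screen used HT-1080-NT cells plated 2 hours before compound delivery. ATP-based CellTiter-Glo luminescence measured viability, normalized to DMSO and no-cell controls.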
* = called active by the depositor; ? = inconclusive; . = not tested or not shown; [ ] = dose if it differs, or a comment. Unless noted, the call rests on the fitted dose curve; in most records, active means well fitted curve in the direction sought with a large enough effect; inconclusive means small, poorly fitted or top-dose-only effect, or another doubt; inactive means no such curve, though single readings can be large; an effect the other way counts as inactive or inconclusive. Unless noted, on the % scale 0 is the no-effect control and ±100 the full control effect.

SMILES	IL-1B inflam inh	DT40 TDP1 CPT	TDP1 cell noCPT	HT1080 IDH1KD tx	ALOX12 inh	HT1080-NT tox
COc1cccc(N2CCN(C(=O)c3ccc(CS(=O)c4ccc(C)cc4)o3)CC2)c1 (stereo unspecified)	31	0.58µM*	0.52µM*	0.29µM*	-21%	0.21µM*
N#CCC(=O)N/N=C/c1ccc(N2N=C(c3ccccc3)CC2c2ccccc2)cc1 (stereo unspecified)	-7	23µM*	18µM*	-20%	-17%	?
Cc1c(C(=O)NCCC2CCCN2C)cnn1-c1nccc(-c2ccccc2F)n1 (stereo unspecified)	.	-2%[9.04 µM]	-16%	.	20%	.
Cc1[nH]c2ccccc2c1C(=O)c1cc(Cc2ccccc2)sc1N	-51*	?	16µM*	?	?	?
CCc1cccc2c(C(O)c3c[nH]c4ccccc34)c[nH]c12 (stereo unspecified)	.	4.5µM*	11µM*	.	.	.
O=C(Cc1c(Cl)cccc1Cl)N1CCN(S(=O)(=O)c2cccs2)CC1	8	21µM*	?	8%	-22%	9%[9.24 µM]
COC(=O)[C@H](Cc1ccc(OC)cc1)NC(=O)[C@H]1CN(C(C)=O)CCN1S(=O)(=O)c1ccccc1	.	.	.	.	23%	.
CSc1nc(N2CCOCC2)c2c3c(sc2n1)CCCC3	-4	?	13µM*	-8%[9.24 µM]	86%	-11%
CC(C)CNC(=O)NC(=O)CN(C)CCCc1ccccc1	.	.	.	.	-2%	.
COc1ccc(Br)c(Cn2c(C)c(C(=O)NCc3ccc4c(c3)OCCO4)sc2=O)c1	-21	?	-20%	2%	-9%	2%
CN(C)CCCN(C(=O)CCc1ccccc1)c1nc2c(F)cccc2s1	?	?	?	-14%	-27%	-10%
CCCCCCC1COC(c2ccc(O)cc2)OC1 (stereo unspecified)	.	.	.	.	-3%	.
CCC1(C(=O)O)CCCN(Cc2ccccc2)C1 (stereo unspecified)	.	.	.	.	-23%	.
O=C(c1ccco1)N1CCN(C(=O)c2cn(-c3ccccc3)nc2-c2ccccc2)CC1	0	-5%	0%	-4%	14%	-3%
COc1ccccc1-c1c(C(F)(F)F)oc2cc(OC(=O)C3CC3)ccc2c1=O	.	.	.	.	-15%	.
O=S(Cc1ccccc1)Cc1ccccc1F (stereo unspecified)	.	.	.	.	31%	.
O=C(NCc1cccnc1)/C(=C\c1ccc(-c2ccc(Cl)c(Cl)c2)o1)S(=O)(=O)c1ccccc1	-107*	4.6µM*	4.6µM*	?	-25%	?
COc1ccc(/C=C/C(=O)Nc2nc3n(n2)C(c2ccccc2)C=C(c2ccc(Cl)cc2)N3)cc1 (stereo unspecified)	.	?	?	.	-6%	.
CCN(CC)C(=O)c1cccc(-c2ccc(OC)cc2)c1	-5	-28%	22%	-3%	-23%	2%
CC(C)=CCC[C@H](C)C[C@@H]1Cc2[nH][nH]c(=O)c2[C@H](c2ccc(F)cc2)O1	-24	?	21µM*	-3%	?	-14%
CC(CN1CCCCC1)OC(=O)C(C)(c1ccccc1)c1ccccc1 (stereo unspecified)	-20	?	21µM*	-25%	51%	-31%
COc1cc2nc(Nc3ccc(F)cc3)nc(N)c2cc1OC	.	6.5µM*	4.6µM*	7%	?	1%
CCCCn1cnc2c(SCc3ccc([N+](=O)[O-])cc3)nc(N)nc21	0	15µM*	?	-1%	-2%	-1%
CC(C)N(C(=O)CSc1nnc(N)s1)C1CCCCC1	.	.	.	.	-2%	.
CC(=O)NC[C@H]1CCN(Cc2cccc(Cl)c2)C[C@H]1N(C)C	.	.	.	.	71%	.
SMILES	IL-1B inflam inh	DT40 TDP1 CPT	TDP1 cell noCPT	HT1080 IDH1KD tx	ALOX12 inh	HT1080-NT tox
COc1ccc(C2CC2/C(=N/O)c2ccccn2)cc1 (stereo unspecified)	2	13µM*	?	-5%	-1%	-16%
Cc1nn(-c2ccccc2)c2[nH]c(=O)c(CNc3ccc4c(c3)OCCO4)cc12	-7	-23%	-21%	-24%	70%	-19%
COc1cccc(NC(=O)COC(=O)COc2ccc3c(C)cc(=O)oc3c2)c1	.	.	.	.	-12%	.
CCCn1cnc2c(SCc3ccccc3F)nc(N)nc21	-23	-28%	?	?	-5%	-19%
COc1ccc(-n2ncc(C(=O)NC3CC3)c2C2CCN(C(=O)OC(C)(C)C)CC2)cc1	14	-20%	-1%	7%	0%	5%
Cc1ccc(-c2cccc(C3CC=CC4C3C(=O)N(Cc3ccccc3)C4c3cc(C)ccc3F)c2)cc1 (stereo unspecified)	33	16µM*	15µM*	-1%	8%	-20%
Cc1cc(-c2ccccc2)nc(N(C)NC(=O)c2c(F)cccc2F)c1S(C)(=O)=O	-19	?	23µM*	-3%	-25%	-8%
O=C(NCc1ccccc1F)c1cccc(S(=O)(=O)N2CCCCCC2)c1	-2	-22%	-12%	3%	387%	2%[9.24 µM]
Cc1nc2cnc(N(C)C)nc2n(Cc2cccs2)c1=O	.	-14%	-29%	.	0%	.
COc1ccccc1N1CCN(C(C(=O)O)c2c[nH]c3ccc(NC(=O)c4ccccc4)cc23)CC1 (stereo unspecified)	.	.	.	.	9%	.
OCC1(CN2CCCC2)CCN(C/C=C/c2ccccc2)CC1	.	.	.	.	24%	.
CCOc1ccc(CC(=O)N2CCCN(c3cc(-c4ccccc4)[nH]n3)CC2)cc1OCC	.	.	.	.	26%	.
C=CCNC(=S)Nc1ccc2nc(C)c(C)nc2c1	11	?	18µM*	5%	-2%	3%
Cc1ccc(OCCOc2cccc(Br)c2)c([N+](=O)[O-])n1	-71*	0%	-22%	-12%	-23%	-5%
COC(=O)CCCCCN1C(=O)NC(c2ccccc2)C(C(=O)OCc2ccccc2)=C1C (stereo unspecified)	50	21µM*	16µM*	-3%	-5%	-19%
O=C(COc1ccc2cc(Br)ccc2c1)N1CCOCC1	-13	15µM*	?	4%	63%	0%[9.24 µM]
COc1cc(-c2nn3c(C(C)(C)C)nnc3s2)cc(OC)c1OC	.	.	.	.	65%	.
Cc1ccc(CN2CCC(c3cc(-c4cccs4)n[nH]3)CC2)cc1	-86*	?	?	?	?	?
CCOC(=O)c1c(C)oc2nc(C)nc(NCCCN3CCN(c4ccc(F)cc4)CC3)c12	.	21µM*	21µM*	.	?	.
CCNC(=S)NNC(=O)c1cc(-c2cccnc2)nc2ccccc12	-2	3%	-26%	-2%	9%	-5%
O=S(=O)(c1ccccc1)N1CCN(C(=S)NCCCN2CCOCC2)CC1	0	10%	-18%	-2%	-11%	2%
